From PubChem BioAssay (NCI)
About 79,000 compounds went through this panel and 15% of them were active in at least one assay; those are over-represented in the sample as a whole. The source made the active and inactive calls. No stated cut-off is given here; in the data, active means growth inhibition above about 70%; inactive means the rest.

Key:
[1] = NCI Yeast Anticancer Drug Screen. Data for the rad50 strain (AID 155);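 further: 0% = growth of vehicle-only cultures of the same strain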; conditions: S. cerevisiae rad50 strain growth inhibition; at 50.0 µM; hits give high values
How it was run: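 Relative growth inhibition (compound vs vehicle) was measured in yeast with a defined repair-gene alteration.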

[2] = NCI Yeast Anticancer Drug Screen. Data for the mec2-1 strain (AID 157); conditions: S. cerevisiae mec2-1 strain, at 50.0 µM, hits give high values
How it was run: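 Vehicle-treated cultures served as reference for growth inhibition of compound-exposed mec2-1 yeast.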

[3] = NCI Yeast Anticancer Drug Screen. Data for the sgs1 mgt1 strain (AID 161);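 further: 0% = growth of cultures given vehicle only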; conditions: S. cerevisiae sgs1 mgt1 strain, at 50.0 µM, hits give high values
How it was run: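 Mutant yeast exposed to compound; growth scored against vehicle-only wells.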

[4] = NCI Yeast Anticancer Drug Screen. Data for the cln2 rad14 strain (AID 165);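 further: 0% = growth equal to vehicle treated cultures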; conditions: S. cerevisiae cln2 rad14 strain, at 50.0 µM, hits give high values
How it was run: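 Each compound was tested on cln2 rad14 yeast. Inhibition of growth was calculated against vehicle-exposed controls.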

[5] = NCI Yeast Anticancer Drug Screen. Data for the bub3 strain (AID 167); conditions: S. cerevisiae bub3 mutant strain, at 50.0 µM, hits give high values
How it was run: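 Screening used yeast with an engineered genetic alteration affecting cell cycle control. Compound-exposed cultures were compared with vehicle cultures, and reduced growth was taken as inhibition.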

[6] = NCI Yeast Anticancer Drug Screen. Data for the mlh1 rad18 strain (AID 175); conditions: S. cerevisiae mlh1 rad18 strain growth inhibition; at 50.0 µM; hits give high values
How it was run: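 Vehicle-treated cultures served as the reference for growth inhibition in a yeast strain carrying DNA damage repair alterations exposed to each compound.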

Row | SMILES | growth inhibition [1] | growth inhibition [2] | growth inhibition [3] | growth inhibition [4] | growth inhibition [5] | growth inhibition [6]
1 | S=C(NCc1cccc2ccccc12)Nc1ccccc1 | -9.3% (inactive) | 7.8% (inactive) | 39% (inactive) | -27.5% (inactive) | 8.8% (inactive) | 20.9% (inactive)
2 | CC(=O)Oc1ccc(OC(C)=O)c(C(=O)O)c1 | 15.1% (inactive) | -2.65% (inactive) | 2.9% (inactive) | -39.3% (inactive) | -2.3% (inactive) | 17.4% (inactive)
3 | CCCCCCCCC(=O)O (tested in a mixture with another compound) | 2.3% (inactive) | 6.75% (inactive) | 9.95% (inactive) | 12.7% (inactive) | 2.85% (inactive) | 29.1% (inactive)
4 | Clc1nncc(SCc2ccccc2)c1SCc1ccccc1 | 17.2% (inactive) | 11.6% (inactive) | 8.3% (inactive) | -9% (inactive) | 22.5% (inactive) | 8.4% (inactive)
5 | O=S1(=O)NNC(=NCc2ccc(Cl)c(Cl)c2)c2ccccc21 | 11.2% (inactive) | -11.8% (inactive) | -6.15% (inactive) | -1.4% (inactive) | 3.2% (inactive) | -16.4% (inactive)
6 | CCCCCCCCCCCCCCCCCCc1c(C)cc(C)cc1C | 3.7% (inactive) | 23.2% (inactive) | 3.7% (inactive) | 33.3% (inactive) | 3.55% (inactive) | 4.3% (inactive)
7 | NC1C(=O)Nc2ccccc21 (configuration not stated) | 1.85% (inactive) | 5.95% (inactive) | -5.75% (inactive) | -1.05% (inactive) | 8.35% (inactive) | 4.95% (inactive)
8 | CCOC(=O)N1CC(C)N(C(=O)OCC)CC1C (configuration not stated) | -3.9% (inactive) | -7.1% (inactive) | 6.7% (inactive) | -15.8% (inactive) | 33.8% (inactive) | 8.5% (inactive)
9 | CN(NC(=O)CCCl)C1=NCCN1 | 5.15% (inactive) | -4.6% (inactive) | -3.95% (inactive) | -11% (inactive) | 8.1% (inactive) | 16.7% (inactive)
10 | O=C(Nc1c(Oc2ccc(Cl)c(Cl)c2)ccc(Cl)c1S(=O)(=O)O)Nc1c(Oc2ccc(Cl)c(Cl)c2)ccc(Cl)c1S(=O)(=O)O | 22.2% (inactive) | -3.25% (inactive) | 13.9% (inactive) | 11.7% (inactive) | 22.1% (inactive) | 22.2% (inactive)
11 | O=C(O)CNCc1ccccc1 | 2.85% (inactive) | 22.5% (inactive) | 14.6% (inactive) | -4.45% (inactive) | 16.4% (inactive) | -15.3% (inactive)
12 | COc1ccc(CC(N)C(=O)OC(C)C)cc1 (configuration not stated) | -16.3% (inactive) | -12.3% (inactive) | -5.05% (inactive) | -36% (inactive) | 11% (inactive) | 1.4% (inactive)
13 | O=C(CCc1ccco1)CCc1ccco1 | 7.6% (inactive) | -3.35% (inactive) | 5.45% (inactive) | -9.05% (inactive) | -3.5% (inactive) | -0.6% (inactive)
14 | CSC(c1ccc(Oc2ccccc2)cc1)=[N+]1CCCCC1 | 47.2% (inactive) | 13.2% (inactive) | 49.4% (inactive) | 23.2% (inactive) | 53.5% (inactive) | 23.7% (inactive)
15 | CCOC(=O)C(CCSC)(CCSC)C(=O)OCC | -41.4% (inactive) | -56.7% (inactive) | -31.7% (inactive) | 11.8% (inactive) | 20.4% (inactive) | -13.1% (inactive)
16 | O=C1CCC(C(=O)O)N1 (configuration not stated) | -9.2% (inactive) | 4.7% (inactive) | -20.9% (inactive) | 1.15% (inactive) | 7.7% (inactive) | -7.8% (inactive)
17 | NC(=O)c1ncn2c(=O)n(CCl)nnc12 | 57.4% (inactive) | 81.6% (active) | 29.6% (inactive) | 45.5% (inactive) | 57.5% (inactive) | 83.5% (active)
18 | Brc1cccc(Br)n1 | -6.45% (inactive) | -6.15% (inactive) | -7.55% (inactive) | 7.4% (inactive) | 2.1% (inactive) | 4.05% (inactive)
19 | CC(=O)OC(C)(C#N)C(C)(C#N)OC(C)=O (configuration not stated) | -13.3% (inactive) | -6.4% (inactive) | -1.1% (inactive) | -37.1% (inactive) | -8.75% (inactive) | -20.3% (inactive)
20 | CN(C)CC(Cc1ccccc1)c1ccccc1 (configuration not stated) | -19.9% (inactive) | -10.9% (inactive) | -18.6% (inactive) | 7.6% (inactive) | -5.4% (inactive) | -17.6% (inactive)
21 | C=C1CCCC(C)(C)C1CC/C(C)=C/CC/C(C)=C/CO (configuration not stated) | -0.75% (inactive) | -1.45% (inactive) | 12.7% (inactive) | 8.4% (inactive) | 8.75% (inactive) | 12.1% (inactive)

Row | SMILES | growth inhibition [1] | growth inhibition [2] | growth inhibition [3] | growth inhibition [4] | growth inhibition [5] | growth inhibition [6]
22 | COc1ccc(C(O)C(CN(C)C)CN(C)C)cc1 (configuration not stated) | -0.75% (inactive) | -19.6% (inactive) | 6.65% (inactive) | 8.15% (inactive) | 8.7% (inactive) | 10.8% (inactive)
23 | COC(=O)/C=C/c1ccc(OP(=O)(O)O)c(OC)c1 | -22.1% (inactive) | -8.9% (inactive) | -30.6% (inactive) | -20.6% (inactive) | -56.7% (inactive) | -15.4% (inactive)
24 | NC(=O)c1cn2ccccc2c1[N+](=O)[O-] | 8.25% (inactive) | 27.6% (inactive) | 3.35% (inactive) | -20.2% (inactive) | 2.8% (inactive) | 5.2% (inactive)
25 | Cc1c(OC(C)C(=O)O)ccc2c(-c3ccccc3)cc(=O)oc12 (configuration not stated) | 2.95% (inactive) | 12.7% (inactive) | 23.9% (inactive) | 27.2% (inactive) | 5.9% (inactive) | 38.2% (inactive)
26 | CCN(CC)CCCCNc1ccnc(N)n1 | -8.65% (inactive) | -10.5% (inactive) | 2.7% (inactive) | -23.3% (inactive) | 18.2% (inactive) | 16% (inactive)
27 | Cc1cccc(N2CCC(O)C2)c1 (configuration not stated) | -5.3% (inactive) | 7.25% (inactive) | -0.1% (inactive) | 9.35% (inactive) | -6.9% (inactive) | -21.1% (inactive)
28 | CNCCCCCCNc1cc(OC)cc2cccnc12 | 45% (inactive) | 18.7% (inactive) | 56% (inactive) | 7.05% (inactive) | 23.1% (inactive) | 58.8% (inactive)
29 | O=P(CCc1ccccc1)(OCCCl)OCCCl | 10.2% (inactive) | 2.15% (inactive) | 3.85% (inactive) | 14.3% (inactive) | 6.5% (inactive) | -5% (inactive)
30 | CCOC(=O)/C=C\C(=O)O.[Mn] | -16.2% (inactive) | -21.4% (inactive) | -7.65% (inactive) | -22.9% (inactive) | -31% (inactive) | -33.5% (inactive)
31 | O=C(Cc1csc(N=Nc2c(O)[nH]c3ccccc23)n1)Nc1ccccc1 | -16.2% (inactive) | -24.4% (inactive) | -6.35% (inactive) | -8.75% (inactive) | -7.05% (inactive) | 10.9% (inactive)
32 | CCOC(=O)C(CCC(c1ccc(OC)cc1)c1ccc(OC)cc1)C(=O)OCC | 29.7% (inactive) | -8.15% (inactive) | 10.2% (inactive) | 2.05% (inactive) | 27.6% (inactive) | -18.2% (inactive)
33 | CCCCCCCCCCCCOc1ccc(Br)cc1 | 11.4% (inactive) | 9.25% (inactive) | 19% (inactive) | -23.4% (inactive) | -13.4% (inactive) | 8.7% (inactive)
34 | Cc1nn(-c2ccccc2)c(SC(C)(C)C)c1C=NCCN=Cc1c(C)nn(-c2ccccc2)c1SC(C)(C)C | 28.6% (inactive) | 15.3% (inactive) | 18.2% (inactive) | 24.3% (inactive) | -5.85% (inactive) | 18.8% (inactive)
35 | O=C(NN(Cn1c(=S)sc2ccccc21)Cn1c(=S)sc2ccccc21)c1ccccc1O | 86.7% (active) | 74.2% (active) | 89% (active) | 57.6% (inactive) | 69% (inactive) | 76.2% (active)
36 | O=C(CC1(O)CCCCC1)Nc1ccccc1 | 1.9% (inactive) | -8.45% (inactive) | -8.4% (inactive) | -54.6% (inactive) | 4.6% (inactive) | -13.1% (inactive)
37 | CC(C)=C1C2C=CC1C(CO)C2CO (configuration not stated) | 9.8% (inactive) | -4.4% (inactive) | -3.95% (inactive) | -64% (inactive) | 2.2% (inactive) | 10.8% (inactive)
38 | CN(/N=C/c1cccs1)c1ccc([N+](=O)[O-])cc1[N+](=O)[O-] | -24.7% (inactive) | -25.5% (inactive) | 7.05% (inactive) | -9.35% (inactive) | -12.8% (inactive) | -10.8% (inactive)
39 | COC(=O)c1cc2c(cc1CC(Cc1ccc3c(c1)CCCC3)C(=O)OC)CCCC2 (configuration not stated) | -2.1% (inactive) | 1.35% (inactive) | -15.2% (inactive) | 2.35% (inactive) | -2.25% (inactive) | -5.15% (inactive)
40 | COc1ccc(C(=O)c2ccccc2)c(O)c1OC | -12.9% (inactive) | -5.95% (inactive) | -2.35% (inactive) | -0.75% (inactive) | 45.8% (inactive) | 10.3% (inactive)
41 | O=c1nc(NC(c2ccccc2)(c2ccccc2)c2ccccc2)ccn1CCCl | -5.35% (inactive) | 4.55% (inactive) | -1.5% (inactive) | -23.9% (inactive) | -20.9% (inactive) | -9.7% (inactive)
42 | C1CC(CCC2CCNCC2)CCN1 | 1.6% (inactive) | 1.15% (inactive) | 4.15% (inactive) | -13.4% (inactive) | 11.7% (inactive) | 1.55% (inactive)
